Assay outcomes from PubChem.
ALR H2O2 inh: blocks human ALR sulfhydryl oxidase activity; inhibition, % (test concentration not listed); purified ALR, DTT oxidation, H2O2 HRP-luminol luminescence; 290,000 tested, 3.8% active;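 active means mean replicate inhibition above about 79%, with every replicate also reaching it, limit read from the data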
Rtt109 HAT inh: blocks Candida albicans Rtt109/Vps75 acetyltransferase activity | purified Rtt109/Vps75, ThioGlo CoA-SH fluorescence, 4 h | inhibition, % at 34.9 µM | 330,000 tested, 0.16% active | AID 540336;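 active means inhibition of at least 50% in every replicate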
LANA-H2B inh: blocks KSHV LANA binding to histone H2A/H2B; Q9QR71; cell-free LANA-H2A/H2B peptide, fluorescence polarization; inhibition, % (concentration not given with the values); 320,000 tested, 0.6% active; in the data active means inhibition mostly above about 10%, no sharp cut-off; inactive means mostly below about 6.7%
rCAG binder: binds r(CAG) RNA repeats. r(CAG) RNA repeat, TO-PRO-1 dye displacement fluorescence. inhibition, % at 3 µM. 370,000 tested, 1.3% active. AID 651821;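 active means inhibition above the plate cutoff, the mean of all test compounds on that plate plus 3 SD, cut at about 35% in these data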;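 further: higher means more dye released from RNA so lower well fluorescence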
PRMT1 FP inh: blocks human protein arginine methyltransferase 1; Q99873; recombinant PRMT1, activity-based probe fluorescence polarization; inhibition, % at 2.79 µM; 370,000 tested, 1.3% active;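 active means inhibition above about 21% made by adding two undisclosed values, limit read from the data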
ABHD5-PLIN5 inh: inhibitors of human ABHD5-perilipin-5 interaction. 360,000 tested, 0.78% active. AID 602281. inhibition, % at 4 µM. Split G. princeps luciferase complementation, luminescence, 4 h. Q00G26+Q8WTS1;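 active means inhibition above the mean inhibition across every tested compound plus 3 SD, cut at about 22% in these data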
Hits are given with their value; . = inactive; / = not tested or not shown. Sampled rows, rich in hits. Any-hit rate of the full collection: about 5.9%.

SMILES	ALR H2O2 inh	Rtt109 HAT inh	LANA-H2B inh	rCAG binder	PRMT1 FP inh	ABHD5-PLIN5 inh
CC[n+]1c(C)sc2cc(OC)ccc21	.	.	.	.	54.4	.
CCCCOCCCNC(=O)C[C@H]1C[C@@]2(C(=O)OC)C(=C[C@H](C(C)C)O[C@@H]2C2CC2)N(Cc2ccc(Cl)cc2Cl)C1=O	/	/	/	.	.	/
Cc1nn(-c2ccccc2)c(C)c1/C=N/NC(=O)c1cc(O)cc(O)c1	.	.	.	.	.	.
CCOC(=O)c1c(-c2ccc(C)cc2)csc1NC(=O)CCN1CC(C)OC(C)C1 (centres undefined)	97.2	.	.	.	.	.
S=C1NNC2(NN1)C1CC3CC(C1)CC2C3	.	.	.	.	.	.
O=C(NS(=O)(=O)c1ccccc1[N+](=O)[O-])[C@H]1O[C@@H](n2ccc(=O)[nH]c2=O)[C@H](O)[C@@H]1O	/	/	/	.	.	/
CCCCN1C(=N)N([C@@H](C)CN2CCC[C@H]2CN2C(N)=NC[C@@H]2Cc2ccccc2)C[C@H]1[C@H](C)CC	.	.	.	.	.	.
Cc1ccc(O)c(NC(=S)NC(=O)/C=C/c2ccco2)c1	.	.	.	.	.	.
COCCCNC(=O)c1ccc(Cn2c(=O)c3ccccc3n(Cc3ccc([N+](=O)[O-])cc3)c2=O)cc1	/	/	/	.	.	/
COc1ccc(N2CCN(c3ccc(N)cc3C#N)CC2)cc1	86.4	.	.	.	.	.
Cc1ccc(C)c(N2CCN(C(C(=O)NC3CCCC3)c3ccco3)CC2)c1 (centres undefined)	/	/	/	.	.	.
O=C1CC(c2ccc(O)cc2)Oc2cc(O)cc(O)c21 (centres undefined)	99.0	.	.	.	.	.
COc1ccc2c(c1)CN1C(=O)N(CCc3ccccc3)S(=O)(=O)CC21 (centres undefined)	/	/	/	.	.	/
COCCN1Cc2cccc(C(=O)Nc3ccc(-c4nc5ccccc5[nH]4)cc3)c2C1=O	.	55.3	.	.	.	.
Cc1ccc(-c2nc3ccccc3n2C(C)C(=O)NC(C)(C)C)cc1 (centres undefined)	/	/	/	.	.	.
O=C1C[C@@H](O)[C@H](O)c2cccc(O)c21	/	/	/	.	.	/
CC(NC(=O)c1ccco1)C(c1cccs1)N1CCN(c2ccccc2)CC1 (centres undefined)	98	.	.	.	.	.
Cc1ccccc1-c1nnc2n1N=C(c1ccc(O)c(O)c1)CS2	/	/	/	.	.	/
Cc1ccc(NC(=O)C2(C)CCN2C(=O)c2ccccc2CCc2ccccc2)cc1C (centres undefined)	/	/	/	.	.	.
O=C(Nc1ccc(Cl)cc1)Nc1nnc(-c2ccncc2)s1	.	.	.	.	.	.
Cc1ccc(C(=O)NCCc2nnc3ccc(SCC(=O)N4CCCCC4)nn23)cc1	89	.	.	.	.	.
O=C(NCC(c1ccco1)N1CCc2ccccc21)c1ccccc1F (centres undefined)	98	.	.	.	.	.
CCC(c1nnc(SCC(=O)Nc2ccc(N3CCOCC3)cc2)n1Cc1ccccc1)N(C)C (centres undefined)	98	.	.	.	.	.
O=C1NCCCCC1NS(=O)(=O)c1ccccc1 (centres undefined)	/	.	.	.	.	.
CC(NC(=O)c1ccco1)C(c1cccs1)N1CCN(c2ccc(F)cc2)CC1 (centres undefined)	99	.	.	.	.	.
SMILES	ALR H2O2 inh	Rtt109 HAT inh	LANA-H2B inh	rCAG binder	PRMT1 FP inh	ABHD5-PLIN5 inh
COc1cc(C(=O)N/N=C(\C)c2ccc(NC(=O)Cc3ccccc3)cc2)ccc1O	95	.	.	.	.	.
CCN(CC)c1ccc(NC(=O)c2ccc3c(c2)OCO3)cc1	99	.	.	.	.	.
Cc1nn(Cc2ccc(Cl)cc2)c(C)c1N	93.8	.	.	.	.	.
COc1ccc(CNC(=O)CSc2nnc(C)n2-c2ccc(F)cc2)cc1	/	.	.	.	.	.
CN(C)c1ccc(NC(=O)c2cc3c(=O)n4ccccc4nc3n2C)cc1	82	.	.	.	.	.
CCCC1CCC2(CC1)CCC2OC(=S)Nc1ccc(N(C)C)cc1 (centres undefined)	/	/	/	/	.	/
Cc1ccc(C)c(N=Cc2cc3c(cc2[N+](=O)[O-])OCO3)c1	.	.	.	.	22	.
CC1CCC2(CC1)CCN(CCCOC(=O)Nc1ccc3c(c1)OCO3)C2=O (centres undefined)	/	/	/	.	.	/
CN(C)CCCNC(=O)c1ccc(-c2cc3nc(NCc4cccnc4)n(C)c(=O)c3s2)cc1	/	/	/	.	.	.
CCCCCCCCN1C(=O)[C@H](CC(=O)NCc2ccc(OC)c(OC)c2)C[C@@]2(C(=O)OC)CCCCC=C12	/	/	/	.	.	.
CCN(C=NC1=NN(c2cccc(C(F)(F)F)c2)CC1)CC	94	.	.	.	.	.
CC(=O)c1ccc(NC(=S)NNC(=O)NC2CCCCC2)cc1	94	.	.	.	.	.
Cc1cccc(N2CCN(C(=O)NC3CCCCC3)CC2C)c1 (centres undefined)	88	.	.	.	.	.
COc1ccc(NC(=S)NNc2ccc(C(=O)O)cc2)cc1	.	.	.	.	21.3	.
CCN(CC(=O)Nc1ccccc1C(F)(F)F)C(=O)c1ccccc1SCC(=O)N1CCCC1	.	.	35	.	.	.
Cc1cccc(N2C(=O)c3cccc4c(N)ccc(c34)C2=O)c1	.	.	61	.	162	.
CC1CCN(C(=S)c2ccc(O)cc2)CC1	96	.	.	.	.	.
O=C(COC(=O)c1ccc(Br)o1)Nc1ncc([N+](=O)[O-])s1	97	.	.	.	.	.
CC(C)Oc1ccc(CSC(=N)N)cc1	98	.	.	.	.	.
O=C(O)C(=Cc1ccncc1)c1cccc2ccccc12	/	/	/	.	.	.
COc1cccc(-c2nc(CS(=O)(=O)CC(=O)NCCCN3CCN(C)CC3)c(C)o2)c1	99	.	.	.	.	.
CS(=O)(=O)Nc1ccc([N+](=O)[O-])cc1Oc1ccccc1	.	.	32	.	.	.
CC(C)N=c1scc(-c2ccco2)n1/N=C/c1ccc(O)c(O)c1	99	.	.	.	.	.
CCCCNC(=O)C(NC(=O)c1cnc(C)cn1)C(=O)c1ccccc1 (centres undefined)	/	/	/	.	.	.
COCCNC(=O)C1(C)CCCN(C(=O)c2ccc(N(C)C)cc2)C1 (centres undefined)	/	/	/	.	.	.
SMILES	ALR H2O2 inh	Rtt109 HAT inh	LANA-H2B inh	rCAG binder	PRMT1 FP inh	ABHD5-PLIN5 inh
O=C(CSc1nc2ccccc2o1)NN=C/C=C\c1ccccc1[N+](=O)[O-]	/	/	/	.	.	/
COC(=O)[C@]12C=CCN1[C@@H](c1ccc(Cl)cc1)c1c(c3ccccc3n1S(=O)(=O)c1ccc(C)cc1)C2	/	/	/	.	.	/
O=S(=O)(O)c1cccc2c(N=Nc3ccc(O)c4ncccc34)cccc12	.	.	.	/	/	36
CCCOc1ccc(C(=O)NCCO)cc1	.	.	.	.	.	.
O=c1c2ccccc2c(C=NCc2ccccn2)c(O)n1-c1ccccc1	.	.	.	.	.	.
O=C(c1ccc2n[nH]nc2c1)N1CCN(c2ccc(C(F)(F)F)cn2)CC1	.	.	.	.	.	.
Cc1noc(NS(=O)(=O)c2ccc(NC(=O)/C=C/c3ccc(Cl)cc3Cl)cc2)c1C	/	/	/	.	.	.
COc1cccc(Oc2ccc(C(F)(F)F)cc2NC(=O)CN2C(=O)NC3(CCCC3)C2=O)c1	/	.	.	.	.	.
O=C(CSCc1ccccc1Br)NC1CC1	97.7	.	.	.	.	.
Nc1nc(N)c(Cc2ccc(Cl)cc2Cl)c(N)n1	.	.	32	.	.	.
Cc1occc1C(=O)N/N=C/c1ccc(N(C)C)cc1	94	/	.	.	.	.
